According to PubChem BioAssay AID1159580 (chemical genetic matrix, 2015):
Values joined by “and” are separate entries in the source; they are usually repeats but may differ in a detail not shown here. Equal values may be shown once. In all, about 5,500 compounds went through this assay and about 2,000 (36%) were called active. About 18% were inconclusive and are not listed. No stated cut-off is given here; in the data, active means normalized growth mostly below about 0.91 (no sharp cut-off); inconclusive means no clear call, values can overlap the other calls; inactive means mostly above about 0.92. The list shows a part of the results.

Experiment: chemical genetic growth profiling, strain panel (AID 1159580);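 further: tested at 20 µM; growth read once vehicle control cultures reached saturation at 30 °C; 1 = growth at the plate median or of vehicle wells; lower values mean less growth of the strain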
Conditions: S. cerevisiae deletion strains, growth OD

Measured: normalized growth

CC(CCC(=O)O)[C@H]1CCC2C3CC[C@@H]4CCCC[C@]4(C)C3CC[C@@]21C (stereo partly drawn)
inactive: locus YAL013W, strain DEP1, active compounds read low 0.995 | locus YAL021C, strain ccr4, active compounds read low 1.01 | locus YAL026C, strain drs2, active compounds read low 1.01 | locus YAL030W, strain snc1, active compounds read low 1.01 | locus YBL061C, strain skt5, active compounds read low 1.02 | locus YBR009C, strain hhf1, active compounds read low 1.01 | locus YBR021W, strain FUR4, active compounds read low 0.987 | locus YBR023C, strain chs3, active compounds read low 1.03 | locus YBR171W, strain sec66, active compounds read low 1.02 | locus YBR229C, strain ROT2, active compounds read low 0.991 | locus YBR231C, strain swc5, active compounds read low 1.03 | locus YBR279W, strain paf1, active compounds read low 1.01 | locus YCL011C, strain gbp2, active compounds read low 1.02 | locus YCL016C, strain dcc1, active compounds read low 1.04 | locus YCL029C, strain bik1, active compounds read low 0.98 | locus YCL061C, strain MRC1, active compounds read low 1.02 | locus YCL069W, strain vba3, active compounds read low 1.01 | locus YCR088W, strain abp1, active compounds read low 1.01 | locus YDL005C, strain med2, active compounds read low 0.999 | locus YDL035C, strain GPR1, active compounds read low 0.982 | locus YDL040C, strain nat1, active compounds read low 1.01 | locus YDL074C, strain BRE1, active compounds read low 0.973 | locus YDL101C, strain DUN1, active compounds read low 1.01 | locus YDL185W, strain tfp1, active compounds read low 0.977 | locus YDL192W, strain arf1, active compounds read low 0.98 | locus YDR001C, strain nth1, active compounds read low 1.01 | locus YDR069C, strain doa4, active compounds read low 0.994 | locus YDR101C, strain arx1, active compounds read low 0.983 | locus YDR137W, strain rgp1, active compounds read low 1.05 | locus YDR150W, strain NUM1, active compounds read low 0.995 | locus YDR159W, strain sac3, active compounds read low 0.998 | locus YDR162C, strain NBP2, active compounds read low 1.04 | locus YDR195W, strain ref2 0.981 | locus YDR297W, strain sur2, active compounds read low 1.01 | locus YDR318W, strain mcm21, active compounds read low 0.988 | locus YDR334W, strain swr1, active compounds read low 1 | locus YDR335W, strain msn5, active compounds read low 1 | locus YDR388W, active compounds read low 0.987 | locus YDR392W, strain spt3, active compounds read low 0.943 | locus YDR502C, strain sam2, active compounds read low 0.979 | locus YEL003W, strain gim4, active compounds read low 1.01 | locus YEL037C, strain rad23, active compounds read low 0.993 | locus YEL061C, strain CIN8 (second series), active compounds read low 1.01 | locus YEL061C, strain CIN8, active compounds read low 0.995 | locus YER015W, strain faa2, active compounds read low 1 | locus YER016W, strain bim1, active compounds read low 1.01 | locus YER110C, active compounds read low 0.986 | locus YER111C, strain swi4, active compounds read low 1.02 | locus YER155C, strain BEM2 (second series), active compounds read low 1.03 | locus YER155C, strain BEM2, active compounds read low 0.989 | locus YER167W, strain BCK2, active compounds read low 0.98 | locus YFR010W, strain ubp6, active compounds read low 0.997 | locus YGL078C, strain dbp3, active compounds read low 0.989 | locus YGL086W, strain mad1, active compounds read low 0.985 | locus YGL167C, strain pmr1, active compounds read low 1.01 | locus YGL173C, strain kem1, active compounds read low 1.01 | locus YGL227W, strain vid30, active compounds read low 1.02 | locus YGL240W, strain doc1, active compounds read low 1.03 | locus YGL248W, strain PDE1, active compounds read low 1 | locus YGL253W, strain hxk2, active compounds read low 1 | locus YGR078C, strain PAC10, active compounds read low 1.02 | locus YGR135W, strain pre9, active compounds read low 1.02 | locus YGR252W, strain gcn5, active compounds read low 1.08 | locus YHR013C, strain ard1, active compounds read low 1.02 | locus YHR027C, strain rpn1, active compounds read low 0.995 | locus YHR030C, strain SLT2, active compounds read low 0.997 and 0.97 | locus YHR079C, strain IRE1 (second series), active compounds read low 0.981 | locus YHR079C, strain IRE1, active compounds read low 0.973 | locus YHR094C, strain hxt1, active compounds read low 0.985 | locus YHR129C, strain ARP1, active compounds read low 0.995 | locus YHR142W, strain chs7, active compounds read low 1 | locus YHR200W, strain rpn10, active compounds read low 0.995 | locus YIL066C, strain RNR3, active compounds read low 0.992 | locus YIL073C, strain SPO22, active compounds read low 1.02 | locus YIL125W, strain kgd1, active compounds read low 0.988 | locus YIR030C, strain dcg1, active compounds read low 0.985 | locus YJL092W, strain hpr5, active compounds read low 1.01 | locus YJL095W, strain BCK1 (second series), active compounds read low 1 | locus YJL095W, strain BCK1, active compounds read low 1.02 and 0.968 | locus YJL115W, strain asf1, active compounds read low 1.01 | locus YJL129C, strain trk1, active compounds read low 1.03 | locus YJL134W, strain LCB3, active compounds read low 0.996 | locus YJL154C, strain vps35, active compounds read low 1.01 | locus YJL164C, strain tpk1, active compounds read low 1.02 | locus YJL166W, strain qcr8, active compounds read low 1.01 | locus YJL168C, strain set2, active compounds read low 0.983 | locus YJL187C, strain SWE1 (second series), active compounds read low 1.01 | locus YJL187C, strain SWE1, active compounds read low 1.01
